Laboratory results taken from PubChem BioAssay AID602313 (National Center for Advancing Translational Sciences (NCATS), 2012).
Among all 390,000 compounds or so, about 760 (0.19%) were called active. Not shown: some 3% with an inconclusive outcome. The entries come from a sample that favours actives as a whole. A number with no mark means an inactive call. Calls follow the shape of the dose curve; as a rule, active = well fitted inhibition curve with a large enough effect; inconclusive = small, poorly fitted or top-dose-only effect; inactive = flat fitted curve, though single readings scatter.

Assay: qHTS for Inhibitors of Vif-A3F Interactions: qHTS; also: nearly all actives have a fitted effect of over 65% in size; as to activity, negative = active: % of control where 0% means no effect
Details: HeLa A3F-eYFP + Vif (tagged APOBEC3F with the HIV-1 protein that degrades it), YFP fluorescence increase; series mostly up to 46.1 µM; activity, negative = active: at the top concentration
Text: The recent discovery and characterization of host restriction factors, which provide a potent defense to invading retroviruses, has provided new targets for antiviral drug development. APOBEC3G (A3G) and APOBEC3F (A3F) are potent cytidine deaminases that block HIV-1 replication; HIV-1 expresses the Vif protein, which counteracts A3G and A3F by binding to them and inducing their proteasomal degradation. The Vif-A3G and Vif-A3F interactions provide two potential targets for development of small molecules which can interfere with the ability of Vif to degrade A3G or A3F. […] To identify inhibitors that can interfere with Vif mediated degradation of A3G and A3F, we have developed Hela cell lines that stably express A3G or A3F tagged with eYFP at the C-terminal end (A3G-eYFP or A3F-eYFP, respectively) and Vif. In the absence of an inhibitor, Vif induces degradation of A3G-eYFP and A3F-eYFP, and the cells are not fluorescent. In the presence of an inhibitor, it is expected that Vif will be unable to degrade A3G-eYFP and/or A3F-eYFP, resulting in an increase in yellow fluorescence. In this assays Vif A3F was screened against the Molecular Library Small Molecule Repository (MLSMR). NIH Chemical Genomics Center [NCGC] NIH Molecular Libraries Probe Centers Network [MLPCN] MLPCN Grant: MH093245 Assay Submitter (PI): Vinay Pathak, National Cancer Institute
5 uL of 700 cells/well of A3F-YFP cells are dispensed into black, clear bottom plates. The plates are incubated overnight at 37 deg C. 23 nL of compounds are added by pintool. The plates are incubated overnight at 37 deg C and then read on the TTP Acumen (Ex 488/ Em 500-530).
Potency is read from the fitted curve at half-maximal effect.

Structure (SMILES) | activity, negative = active [%] | Potency
COC(=O)c1cc(C)sc1NC(=O)CC1Nc2ccccc2NC1=O (stereo not given) | -8 | 
CC1CCC(N2CC(=O)N(CCC3=CCCCC3)C(c3ccc(F)cc3)C2=O)CC1 (stereo not given) | 9.13 | 
CCCS(=O)(=O)c1ncc(Cl)c(C(=O)Nc2scc(-c3ccccc3)c2C(=O)OCC)n1 | 1.36 | 
COCCNc1nc(-c2ccccc2)nc2c1oc1ccccc12 | -39.4 | 
CCNC(=O)c1cc2n(n1)CCCN(Cc1ccc(C)cc1)C2=O | -0.301 | 
O=C(CC1NCCc2ccccc21)Nc1cccc(Cl)c1 (stereo not given) | -28.8 | 
CCOc1ccc(N(Cc2ccccc2)C(=O)c2nc(S(C)(=O)=O)ncc2Cl)cc1 | 5.15 | 
CCCN(CCC)CCCNC(=O)Cn1ncc2c3ccccc3n(Cc3ccccc3)c2c1=O | -14.4 | 
Cc1ccc2nc(/C(C#N)=C/c3ccccc3F)[nH]c2c1 | -13.6 | 
CCOCCCNC(=O)c1ccc2nc(CCc3ccccc3)oc2c1 | 1.04 | 
COc1ccc(Cl)cc1S(=O)(=O)N1CCC(c2ccncc2)CC1 | 3.97 | 
CCCCOC(=O)/C(C#N)=C/c1ccc(-c2cccc(C(F)(F)F)c2)o1 | 0.984 | 
COc1ccc(C2c3c(oc4ccccc4c3=O)C(=O)N2Cc2ccc3c(c2)OCO3)cc1 (stereo not given) | -2.63 | 
CCOC(=O)c1c(S(=O)(=O)N2CCC(C(=O)NCc3ccccc3OC)CC2)c(C)n(C)c1C | 0.785 | 
COc1ccc(-c2nc3cnccn3c2NC(C)(C)CC(C)(C)C)cc1O | 5.18 | 
Cc1ccc(Cc2nc3ccccc3nc2SCC(=O)Nc2cccc(C(F)(F)F)c2)cc1 | -7.16 | 
Cc1ccc(Nc2c(-c3ccc(C)cc3)nc3cnccn23)cc1 | -7.53 | 
CCOC(=O)c1c(N)n(-c2cccc(C)c2C)c2nc3ccccc3nc12 | 3.14 | 
Oc1[nH]c2ccccc2c1N=Nc1c(F)c(F)c(F)c(F)c1F |  | 25.1 µM (active)
CCOc1ccc2nc(N3CCC(C(=O)Nc4cc(C)ccc4C)CC3)sc2c1 | -11.1 | 
COc1ccc(C)cc1N(CC(=O)N1CCC(C)CC1)S(=O)(=O)c1ccc(C)cc1 | -3.25 | 
COc1cccc(CNC(=O)c2cc(=O)[nH]c3ccc(S(=O)(=O)N4CCCCC4)cc23)c1 | 1.76 | 
CC1=CC(C)(C)Nc2ccc(OC(=O)CN3C(=O)C4CCCCC4C3=O)cc21 (stereo not given) |  | 31.6 µM (active)
COc1cc2c(cc1OC)C(COc1ccc(F)cc1)N(C(=O)c1ccccc1F)CC2 (stereo not given) | 7.39 | 
O=C(CCS(=O)(=O)c1ccccc1)N(Cc1cccnc1)c1nc2c(F)cccc2s1 | -3.73 | 

Structure (SMILES) | activity, negative = active [%] | Potency
CCOC(=O)c1cnc2c(C)cc(Cl)cc2c1NCCc1ccc(OC)c(OC)c1 | -0.291 | 
Fc1ccc(-n2ncc3c(Nc4ccc(Oc5ccccc5)cc4)ncnc32)cc1 | -29 | 
CC(C)c1ccc(C2CC(=O)N3CN(C4CCCCC4)CSC3=C2C#N)cc1 (stereo not given) | 1.95 | 
C=CCNC(=S)N/N=C/c1ccc(C)s1 | -16.6 | 
Cc1nn(CC(=O)N2CCN(c3cccc(C(F)(F)F)c3)CC2)c(=O)c2cc3sccc3n12 | 5.84 | 
Cn1c(COc2ccccc2C(C)(C)C)nc2ccccc21 | -7.42 | 
CSc1ccc(C2c3c(oc4ccccc4c3=O)C(=O)N2CCCN2CCOCC2)cc1 (stereo not given) | 8.49 | 
S=c1[nH]c2ccccc2c2ccccc12 | 0.31 | 
CCCOC(=O)c1c(NC(=O)c2cc3nc(-c4ccc(OC)cc4)cc(C(F)(F)F)n3n2)sc2c1CCCC2 | 1.95 | 
Cc1oc2ncnc(N3CCCCC3)c2c1C(=O)N1CCN(c2cccc(Cl)c2)CC1 | 1.49 | 
Cc1cc(=O)n(CC(=O)Nc2cccc([N+](=O)[O-])c2)c(-n2nc(C)cc2C)n1 | 3.02 | 
O=[N+]([O-])c1cc(S(=O)(=O)Nc2cccc(Cl)c2)ccc1N=Nc1c(O)[nH]c2ccccc12 | -9.21 | 
COc1cccc(CNC(=O)C2CCC(CNS(=O)(=O)c3cccs3)CC2)c1 (stereo not given) | 3.35 | 
Cc1cc(C)cc(NC(=O)CSc2nc(=O)n(CCN3CCOCC3)c3c2CCC3)c1 | 1.36 | 
CSc1ccc(NC(=O)Cn2nnnc2-c2ccccc2F)cc1 | 0.093 | 
Cc1ccc2sc(N(Cc3cccnc3)C(=O)C3COc4ccccc4O3)nc2c1C (stereo not given) | -6.9 | 
CCOc1ccccc1C(=O)NCc1ccc2c(c1)CCN2C(=O)c1ccc(F)cc1 | -7.05 | 
COc1ccc(-n2c(=O)c3sc4ccccc4c3n(CC(=O)Nc3cccc(C)c3)c2=O)cc1 | -15.1 | 
Cc1ccc(C(=O)C(=S)N2CCOCC2)cc1 | -8.6 | 
CCCCNC(=O)C1CCCN(c2nnc(C)c3c(C)n(-c4ccc(Cl)cc4)nc23)C1 (stereo not given) | 0.0194 | 
O=C1CCCc2cc(S(=O)(=O)N3CCCC(C(=O)NCc4ccccc4)C3)ccc2N1 (stereo not given) | -3.24 | 
O=C(NC1CC(=O)N(c2ccc(F)cc2)C1)C1CCCCC1 (stereo not given) | 1.21 | 
COc1ccc(Cl)cc1NC(=O)c1sc2nc3c(cc2c1N)CN(C)CC3 | -23.7 | 
Cc1ccc(OCCSc2nc3ccc(NC(=O)COc4ccc(C)cc4)cc3s2)cc1 | -0.244 | 
O=C(CC1Nc2ccccc2NC1=O)Nc1ccccc1 (stereo not given) |  | 12.6 µM (active)
